The results in this text go back to PubChem BioAssay (NCATS).

Assay [1] can be described thus: Primary qHTS for inhibitors of nuclear receptor binding SET domain protein 2 (NSD2) in an RCH-ACV wild type WT cells (2C) (AID 1645877). Also: nearly all actives have a fitted effect of over 70% in size. Also: potency is read from the fitted curve at half-maximal effect. For orientation: qHTS replaces the single test concentration by a dilution series.
Assay [2] deals with Catechol O-methyltransferase (Homo sapiens) (UniProt P21964). Put plainly: Confirmatory Screen for Target Class Profiling of Small Molecule Inhibitors of Methyltransferases (AID 1745852; calls by dose curve; also: potency is read from the fitted curve at half-maximal effect; as to activity change, negative = inhibition: % is scaled to controls: 0 for no effect and ±100 for the full control effect). The settings on record: MTase-Glo luminescence, SAH detection, recombinant enzyme; measured here: COMT max response; stronger effect = lower value.
Assay [3] concerns the target Guanidinoacetate N-methyltransferase (Homo sapiens) (UniProt Q14353). The assay is described as above. The settings on record: activity change, negative = inhibition: at 57.3 µM (top of the series) unless noted.
The target in assay [4] is Nicotinamide N-methyltransferase (Homo sapiens) (UniProt P40261). The description is as above. The settings on record: MTase-Glo luminescence, SAH detection, recombinant enzyme; measured here: NNMT max response; stronger effect = lower value.
Assay [5] addresses Phenylethanolamine N-methyltransferase (Homo sapiens) (UniProt P11086). The assay is described as above. The settings on record: MTase-Glo luminescence, SAH detection, recombinant enzyme; measured here: PNMT max response; stronger effect = lower value.
A short description of assay [6]: NCATS anti-infectives library activity on HEK293 viability as a counter-qHTS vs the C. elegans viability qHTS (AID 1745854).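 Also: potency is read from the fitted curve at half-maximal effect; HEK293 cells exposed to compounds for 24 hr before the viability read.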 The method, boiled down: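 Compound titrations (final up to 41.7 uM) were incubated with HEK293 cells for 24 hr at 37C under 5% CO2. Viable cells were quantified with CellTiter-Glo after 10 min at ambient temperature.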
Assay [7] concerns the target Glutathione peroxidase 1 (Homo sapiens) (UniProt P07203). Nature of the assay: Primary qHTS Assay for Inhibitors of Recombinant Selenoprotein Glutathione Peroxidase 1 (GPX1) (AID 1845191). Also: nearly all actives have a fitted effect of over 65% in size. An outline of the steps:
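NADPH consumption tracked by fluorescence at 340/450 nm between t=0 and t=15 min, room temperature. Final mix: 10 nM GPX1, 100 nM glutathione reductase, 1 mM GSH, 0.5 mM NADPH, 0.5 mM cumene hydroperoxide, 0.01% BSA; 30 min compound–enzyme preincubation.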

Assay [8] has as its target Phospholipid hydroperoxide glutathione peroxidase GPX4 (Homo sapiens) (UniProt P36969). Put plainly: Primary qHTS Assay for Inhibitors of Recombinant Selenoprotein Glutathione Peroxidase 4 (GPX4) (AID 1845192). Also: % is scaled to controls: 0 for no effect and ±100 for the full control effect; nearly all actives have a fitted effect of over 65% in size. An outline of the steps:
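NADPH consumption followed by fluorescence at 340/450 nm, t=0 and after 15 min at room temperature. Reaction started with cumene hydroperoxide (0.5 mM final) after 30 min compound–GPX4 preincubation; final 200 nM GPX4, 100 nM GR, 1 mM GSH, 0.5 mM NADPH.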

For assay [9], the target named is Luciferin 4-monooxygenase (Photinus pyralis) (UniProt P08659). Put plainly: Primary firefly luciferase (FLuc) qHTS assay for identification of artifact compounds. (AID 1845220). Also: nearly all actives have a fitted effect of over 60% in size.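 As to activity change, negative = inhibition: plate controls were DMSO vehicle for no effect and no enzyme for full effect.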 The method, boiled down: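 FLuc 10 nM; luciferin 10 uM; ATP 10 uM; Tris-acetate pH 7.6, Mg-acetate 10 mM; 15 min RT preincubation; 5 min reaction; luminescence.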
The nature of assay [10]: Primary fluorescence-based thiol-reactive (MSTI) qHTS assay for identification of artifact compounds. (AID 1845221). Also: nearly all actives have a fitted effect of over 65% in size. Also: potency is read from the fitted curve at half-maximal effect. The method, boiled down: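 Compounds were incubated 1 h at room temperature in the dark with the MSTI probe (4 uM) in PBS pH 7.4, 2% DMSO. Signals were normalized between Acetyl-MSTI and MSTI.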
For assay [11], the system named is Nanoluciferase (engineered Oplophorus gracilirostris luciferase). Put plainly: Primary Nanoluciferase (NLuc) qHTS assay for identification of artifact compounds. (AID 1845222).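 Also: NLuc secreted into diluted conditioned medium of S16 cells; 0% = DMSO and -100% = no enzyme.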 An outline of the steps: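 NLuc from S16 cell medium (1:55) plus test compounds, 15 min, room temperature. Luminescence after Nano-Glo (1:100) addition, 5 min.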
A short description of assay [12]: Primary redox qHTS assay for identification of artifact compounds. (AID 1845223).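 Also: 0% = DMSO and 100% = reference compound.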 The method, boiled down:
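Redox-cycling detection via DTT (250 uM final) oxidation coupled to Amplex Red (25 uM)/HRP (250 mU/mL) in HBSS. 15 min preincubation plus 30 min after DTT, room temperature. Ex/Em 525/598 nm; 4-parameter Hill fit against DMSO and 10 uM DA3003.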

Results filed as inconclusive are left out. Calls of active or inactive are those of the source. Unless noted, calls follow the shape of the dose curve; as a rule, active = well fitted curve in the direction sought with a large enough effect; inconclusive = small, poorly fitted or top-dose-only effect, or another doubt; inactive = no such curve, though single readings can be large; an effect the other way counts as inactive or inconclusive.

Nicotinamide N-methyltransferase (Homo sapiens), sequence (P40261 whole entry, looked up): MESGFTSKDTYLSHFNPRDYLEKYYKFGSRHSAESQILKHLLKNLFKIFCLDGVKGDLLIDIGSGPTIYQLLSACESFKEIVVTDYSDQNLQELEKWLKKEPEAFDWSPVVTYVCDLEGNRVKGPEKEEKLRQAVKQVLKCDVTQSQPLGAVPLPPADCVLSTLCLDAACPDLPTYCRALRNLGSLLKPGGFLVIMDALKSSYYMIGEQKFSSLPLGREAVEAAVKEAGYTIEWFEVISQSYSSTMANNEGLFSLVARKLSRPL
Phenylethanolamine N-methyltransferase (Homo sapiens), sequence (P11086 whole entry, looked up): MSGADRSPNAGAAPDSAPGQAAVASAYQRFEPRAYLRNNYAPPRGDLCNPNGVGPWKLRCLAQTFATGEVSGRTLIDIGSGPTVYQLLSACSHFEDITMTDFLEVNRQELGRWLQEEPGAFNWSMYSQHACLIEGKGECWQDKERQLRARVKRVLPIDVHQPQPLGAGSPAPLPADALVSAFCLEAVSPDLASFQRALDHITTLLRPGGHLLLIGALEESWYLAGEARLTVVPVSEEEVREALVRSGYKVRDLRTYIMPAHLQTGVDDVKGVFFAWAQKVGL
Phospholipid hydroperoxide glutathione peroxidase GPX4 (Homo sapiens), sequence (P36969 whole entry, looked up): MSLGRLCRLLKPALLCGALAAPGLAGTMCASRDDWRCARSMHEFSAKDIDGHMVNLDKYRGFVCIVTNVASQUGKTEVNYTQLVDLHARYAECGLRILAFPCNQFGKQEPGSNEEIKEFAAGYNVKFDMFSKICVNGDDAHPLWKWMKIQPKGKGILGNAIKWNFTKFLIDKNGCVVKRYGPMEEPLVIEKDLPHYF
Catechol O-methyltransferase (Homo sapiens), sequence (P21964 whole entry, looked up): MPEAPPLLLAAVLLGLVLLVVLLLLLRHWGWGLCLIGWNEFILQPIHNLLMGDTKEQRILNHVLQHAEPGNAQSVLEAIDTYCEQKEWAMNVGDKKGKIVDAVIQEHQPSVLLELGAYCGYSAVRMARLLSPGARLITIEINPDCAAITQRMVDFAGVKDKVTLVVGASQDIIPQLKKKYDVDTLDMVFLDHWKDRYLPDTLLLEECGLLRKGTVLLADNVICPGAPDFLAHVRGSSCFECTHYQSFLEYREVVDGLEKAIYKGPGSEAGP
Glutathione peroxidase 1 (Homo sapiens), sequence (P07203 whole entry, looked up): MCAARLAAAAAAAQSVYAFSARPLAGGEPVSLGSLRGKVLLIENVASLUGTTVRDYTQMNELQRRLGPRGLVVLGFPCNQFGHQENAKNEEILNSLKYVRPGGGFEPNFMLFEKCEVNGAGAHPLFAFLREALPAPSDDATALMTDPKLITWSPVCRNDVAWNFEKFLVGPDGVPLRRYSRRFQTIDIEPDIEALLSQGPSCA

`O=C(c1ccccc1)c1ccc2nc(NC(=O)c3csc(C4CCN(c5ncnc6ccsc56)CC4)n3)[nH]c2c1`: the figures for the Potency in [1] and in [6] were 4.59 µM (active) and 10 µM (active), respectively. Besides, the activity in assay [2] is -7.12%; in assay [4] it was -42%; in assay [5], -13.7%. In assay [3], the activity change, negative = inhibition amounted to 0.0948%. In addition, the Potency result in assay [7], in [8], in assay [9], in assay [10], in assay [11] and in assay [12] was “inactive” in each case.
As to `CC(C)CCC1(O)C(=O)C(C)(C)C(O[C@@H]2O[C@H](CO)[C@@H](O)[C@H](O)[C@H]2O)C(C)(C)C1O` (stereo partly drawn), the Potency entry in [1], in assay [7], in [8], in assay [9], in assay [11] and in assay [12] was “inactive” in each case. Further, the activity in assay [2] was -56.9%; in [4], -3.79%; in assay [5], -2.04%. Moreover, in assay [3], the activity change, negative = inhibition is -2.97% [at 29.8 µM]. In addition, the Potency in assay [10] was 2.32 µM (active).
With `Cc1cc(O)c(-c2ccc([C@@H](C)CN(C)C)cc2)c2c1[nH]c(=O)c1sccc12`, the Potency in [1] was 0.0742 µM (active). Further, the activity was -22.7% in [2], -64.6% in assay [4] and -48.7% in [5]. The activity change, negative = inhibition in [3] is -6.59%. The Potency entry in [7], in assay [8], in [9], in assay [10], in [11] and in assay [12] was “inactive” in each case.
With `C=C1C(=O)OC2/C=C(\CO)CC/C=C(\C=O)CC(OC(=O)CC(C)C)C12` (stereo not drawn), the figures for the Potency in assay [1] and in [10] were 2.26 µM (active) and 16.5 µM (active), respectively. Besides, the activity in [2] is -71%; in assay [4], -4.38%; in assay [5], -2.45%. Also, the activity change, negative = inhibition in assay [3] is -0.648%. In addition, the Potency entry in [7], in [8], in assay [9] and in assay [11] was “inactive” throughout.
Consider `C=C(C(=O)O)[C@@H]1CC[C@@]2(C)CC[C@H](O)[C@@]2(C(C)=O)C1`, for which the Potency in assay [1] was 16.3 µM (active); in assay [10] it was 11.9 µM (active). In addition, the results for the activity in [2], in assay [4] and in assay [5] were -66.3%, -3.52% and -3.81%, respectively. Further, the activity change, negative = inhibition in [3] is -6.04%. Also, the Potency entry in assay [7], in assay [8], in assay [9], in assay [11] and in [12] was “inactive” each time.
On to `CCC(C)C(=O)OC1CC(O)C23C4OCC5(C(O)CC2C1(C)C(O)O4)C3C(=O)C(O)C1(C)C(O)(c2ccoc2)CC2OC251` (stereo not drawn), for which the Potency in [1] is 0.0765 µM (active). For the same compound, the values for the activity in [2], in [4] and in assay [5] were -73%, -4.23% and -2.09%, respectively. Further, the activity change, negative = inhibition in [3] was -8.15% [at 19.1 µM]. For the same compound, the Potency result in assay [7], in assay [8], in [9], in [10], in assay [11] and in [12] was “inactive” throughout.
`CC1=CC(=O)C2(OC3OC(C)C(O)C(OC(=O)/C=C/c4ccccc4)C3O)C=COC(OC3OC(CO)C(O)C(O)C3O)C12` (stereo not drawn): the Potency result in assay [1], in assay [7], in [8], in assay [9], in [11] and in [12] was “inactive” throughout. In addition, the activity in [2] is -48.2%; in [4] it was -1.08%; in assay [5], 1.5%. Moreover, in assay [3], the activity change, negative = inhibition is -2.18% [at 19.1 µM]. The Potency in assay [10] was 1.41 µM (active).
Regarding `CC1(C)[C@@H](O)CC[C@]2(C)[C@H]3CC=C4[C@@H]5C[C@](C)(C(=O)O)CC[C@]5(C)CC[C@@]4(C)[C@]3(C)CC[C@@H]12`, the Potency result in assay [1], in [7], in assay [8], in assay [9], in [10] and in assay [11] was “inactive” each time. The Potency result in [12] is “inactive”. Further, the figures for the activity in assay [2], in [4] and in assay [5] were -16.8%, -38.7% and -42.7%, respectively. Further, in assay [3], the Potency is 27.1 µM (active).
